GSIS activator: GLuc luminescence reporter in INS-1E cells, primary screen for activators of glucose-dependent secretion of insulin; INS-1E GLuc reporter insulin secretion, 2-3 h; activation, % at 16.6 µM; 370,000 tested, 0.61% active; AID 743287, 2014;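 active means lowest replicate activation of at least 40%, so every replicate reaches that level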;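 further: 0% = median of neutral control wells and 100% = median of IBMX positive control wells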
F508del corr: F508del CFTR correction, initial screen, CFBE line, single point. activity (quench increase), % at 7.58 µM. 350,000 tested, 0.36% active. AID 720511, 2013. CFBE cells, YFP halide quenching; stimulated with forskolin plus potentiator P3; % fluorescence drop versus neutral controls;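 active means mean added fluorescence quench of at least 8% versus neutral control, with both replicates also reaching 8%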;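 further: cells transiently co-express mutant CFTR-F508del with the halide-sensitive YFP; corrector assay measuring rescue of mutant channel to the surface after 24 h compound exposure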
Wnt bcat act: Wnt/beta-catenin pathway activators, primary screen, cell-based, plate reader, single point | AID 743398, 2014 | Wnt/beta-catenin reporter cell assay, activator | activation, % at 9.35 µM | 300,000 tested, 1.2% active; in the data active means activation above about 30%, passing the limit was not always enough;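 further: 0% = neutral control wells and 100% = positive control wells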
HIV Env fusion: inhibitors of HIV-1 Env-driven cell-cell fusion, primary screen, HeLa-JRFL effector, CEM21 target cells, luciferase; 360,000 tested, 1.1% active; AID 651610, 2012; inhibition, % at 12.3 µM;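 active means mean replicate inhibition score of at least 50 and every replicate individually at or above 50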;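 further: 0% = plate neutral controls and 100% = maraviroc near 300 nM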
MITF act: activators of MITF-driven TRPM1 promoter reporter, primary screen, cell-based, SK-MEL-5, luciferase, single point; SK-MEL-5 TRPM1-promoter luciferase, 24 h; % of positive control, neutral wells = 0; activation, % at 12.5 µM; 300,000 tested, 0.75% active;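 active means mean activation of at least 80% with every replicate also reaching 80%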;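 further: 0% = neutral control wells and 100% = parthenolide positive control wells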
Starred values were filed as active, the others as inactive; . = no result given. Shown are actives, neighbours in structure and some others; about 2.7% of the full set was active somewhere.

SMILES	GSIS activator	F508del corr	Wnt bcat act	HIV Env fusion	MITF act
CCN(CCCl)c1cc(CN(C)C)cc(NC(=O)c2ccc(C(=O)Nc3cc(CN(C)C)cc(N(CC)CCCl)c3)cc2)c1	19	-1	-11	89*	-98
CN(C)C1C(=O)C(C(N)=O)=C(O)C2(O)C(=O)C3=C(O)c4c(O)cccc4C(C)(O)C3C(O)C12 (configuration not stated)	-5	-4	-1	63*	3
CC1CCC/C=C/C2CC(O)CC2C(O)/C=C/C(=O)O1 (configuration not stated)	.	.	-32	107*	-84
Cc1ccc(N2C(=O)NC(=O)C(CCc3ccccn3)(Cc3ccc(F)cc3)C2=O)cc1 (configuration not stated)	-8	-3	-7	58*	2
COCCO[C@H]1CC[C@@]2(C)C(=CCC3C2CC[C@@]2(C)C3CC[C@]2(C)O)C1 (some centres not stated)	2	8.7*	-3	-6	0
CC(=O)N1C[C@@H]2N[C@H](C1)C2c1ccccc1 (some centres not stated)	-2	.	.	.	.
Cc1[nH]c2ccccc2c1CCNCc1cccnc1	48*	2	-2	12	4
COC(=O)[C@H]1[C@H](CO)[C@H]2Cn3c(ccc(C4=CCCC4)c3=O)[C@@H]1N2Cc1ccccn1	9	.	.	.	.
COc1ccc(CCN(C)Cc2ccc(F)cc2F)cc1OC	15	.	34*	-3	3
CC(N)C(=O)NC1C2C(=C(O)CC(O)C2O)C(=O)OC1(C)C(Cl)Cl (configuration not stated)	-18	-4	-6	99*	.
Cc1ccc(S(=O)(=O)CC(C)(O)C(=O)Nc2cccc(C(F)(F)F)c2)cc1 (configuration not stated)	.	.	.	68*	-15
O=C(O)[C@H]1[C@H](CO)[C@H]2Cn3c(ccc(-c4ccncc4)c3=O)[C@@H]1N2C(=O)C1CCCCC1	7	-1	.	.	.
CSc1ccc(CN2CCN(Cc3ccccc3Cl)CC2)cc1	-11	4	2	12	15
CCCCCCn1c(=O)c(C(=O)Nc2ncccc2C)c(O)c2ccccc21	17	0	4	83*	.
COc1ccc(NC2=NCC(C)S2)cc1 (configuration not stated)	3	3	4	-7	7
O=C1NC(=O)C2(Cc3ccccc3N3CCCC32)C(=O)N1 (configuration not stated)	6	.	.	61*	-10
CCC(=NCCC(c1ccccc1)c1ccccc1)c1c(O)n(C)c(=O)n(C)c1=O	-10	.	.	-60	-7
O=C(Cc1ccccc1)N1CC2(C1)[C@@H](c1ccccc1)[C@H](CO)N2Cc1cccc(F)c1	-16	.	.	.	.
COC(=O)C1=C(c2ccc(OC(F)(F)F)cc2)C[C@@H]2CC[C@H]1N2C(=O)N1CCCCC1	.	0	-2	75*	-13
CCC(C)(C)n1nnnc1C(c1cccs1)N1CC=C(c2ccc(F)cc2)CC1 (configuration not stated)	17	.	.	96*	4
O=C(C1CC(c2ccc(F)cc2)=NO1)N1CCC2(CC1)OCCO2 (configuration not stated)	-18	.	19	-54	52
Cc1cccc(NC(=O)CSc2nnc([C@@H](N)Cc3c[nH]c4ccccc34)o2)c1C	.	.	.	55*	-4
COC(=O)[C@H]1[C@H](CO)[C@H]2Cn3c(ccc(-c4ccccc4)c3=O)[C@@H]1N2CCc1ccccc1	-18	1	.	.	.
CCN(CC)C(=O)c1ccc(NC(=O)c2cccc(C(F)(F)F)c2)cc1	-3	1	-3	2	13
COc1nc(NC(C)C)nc(NC(C)C)n1	69*	.	.	.	-15
O=C(Cn1c(=O)n(CC2CS2)c2ccccc21)N1CCCCCC1 (configuration not stated)	-2	4	-1	19	-8
